Reference: PubChem BioAssay AID1159580 (chemical genetic matrix, 2015)
Screen size: about 5,500 compounds; about 2,000 (36%) were called active. Inconclusive results (about 18%) are left out. Cut-off read from the data, not from the text of the source: active = normalized growth mostly below about 0.91 (no sharp cut-off); inconclusive = no clear call, values can overlap the other calls; inactive = mostly above about 0.92. This is one part of the list.

Assay: chemical genetic growth profiling, strain panel (AID 1159580);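 note: tested at 20 µM; growth read once vehicle control cultures reached saturation at 30 °C; 1 = growth at the plate median or of vehicle wells; lower values mean less growth of the strain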
Details: S. cerevisiae deletion strains, growth OD

Measured: normalized growth

CC(C)(O)[C@@H]1CC[C@](C)([C@H]2[C@@H](O)C[C@@]3(C)C4C[C@H](O[C@@H]5O[C@H](CO)[C@@H](O)[C@H](O)[C@H]5O)C5C(C)(C)[C@@H](O[C@@H]6OC[C@@H](O)[C@H](O)[C@H]6O)CC[C@@]56C[C@@]46CC[C@]23C)O1 (stereo not given in full)
inactive: locus YAL021C, strain ccr4, hits give low values 0.988 | locus YAL026C, strain drs2, hits give low values 0.986 | locus YAL030W, strain snc1, hits give low values 0.99 | locus YBL061C, strain skt5, hits give low values 0.999 | locus YBR009C, strain hhf1, hits give low values 1.01 | locus YBR023C, strain chs3, hits give low values 0.998 | locus YBR171W, strain sec66, hits give low values 0.989 | locus YBR231C, strain swc5, hits give low values 1 | locus YBR279W, strain paf1, hits give low values 0.991 | locus YCL011C, strain gbp2, hits give low values 0.995 | locus YCL016C, strain dcc1, hits give low values 1 | locus YCL061C, strain MRC1, hits give low values 1 | locus YCL069W, strain vba3, hits give low values 0.981 | locus YCR088W, strain abp1, hits give low values 0.986 | locus YDL005C, strain med2, hits give low values 0.977 | locus YDL040C, strain nat1, hits give low values 0.985 | locus YDR001C, strain nth1, hits give low values 0.991 | locus YDR069C, strain doa4, hits give low values 0.975 | locus YDR137W, strain rgp1, hits give low values 1.04 | locus YDR159W, strain sac3, hits give low values 0.966 | locus YDR195W, strain ref2 0.931 | locus YDR297W, strain sur2, hits give low values 1 | locus YDR334W, strain swr1, hits give low values 0.959 | locus YDR335W, strain msn5, hits give low values 0.986 | locus YDR392W, strain spt3, hits give low values 0.997 | locus YEL003W, strain gim4, hits give low values 0.991 | locus YEL037C, strain rad23, hits give low values 0.974 | locus YEL061C, strain CIN8 (second series), hits give low values 0.985 | locus YER015W, strain faa2, hits give low values 0.998 | locus YER016W, strain bim1, hits give low values 1 | locus YER111C, strain swi4, hits give low values 0.979 | locus YER155C, strain BEM2 (second series), hits give low values 1 | locus YFR010W, strain ubp6, hits give low values 0.989 | locus YGL167C, strain pmr1, hits give low values 0.979 | locus YGL173C, strain kem1, hits give low values 0.99 | locus YGL227W, strain vid30, hits give low values 0.999 | locus YGL240W, strain doc1, hits give low values 1 | locus YGL253W, strain hxk2, hits give low values 0.988 | locus YHR013C, strain ard1, hits give low values 0.976 | locus YHR027C, strain rpn1, hits give low values 0.998 | locus YHR030C, strain SLT2, hits give low values 0.954 | locus YHR079C, strain IRE1, hits give low values 0.96 | locus YHR142W, strain chs7, hits give low values 0.978 | locus YJL092W, strain hpr5, hits give low values 0.995 | locus YJL095W, strain BCK1 (second series), hits give low values 0.981 | locus YJL095W, strain BCK1, hits give low values 1.05 | locus YJL115W, strain asf1, hits give low values 0.978 | locus YJL129C, strain trk1, hits give low values 0.989 | locus YJL154C, strain vps35, hits give low values 0.972 | locus YJL164C, strain tpk1, hits give low values 1 | locus YJL166W, strain qcr8, hits give low values 0.987 | locus YJL187C, strain SWE1, hits give low values 0.993 | locus YJR066W, strain TOR1, hits give low values 0.92 | locus YKL160W, strain elf1, hits give low values 0.996 | locus YKR026C, strain gcn3, hits give low values 0.992 | locus YKR091W, strain srl3, hits give low values 0.993 | locus YLL001W, strain dnm1, hits give low values 1 | locus YLL026W, hits give low values 1 | locus YLL041C, strain sdh2, hits give low values 0.98 | locus YLR027C, strain aat2, hits give low values 1.02 | locus YLR113W, strain HOG1, hits give low values 1.1 | locus YLR221C, strain rsa3, hits give low values 1 | locus YLR258W, strain gsy2, hits give low values 0.979 | locus YLR262C, strain YPT6 (second series), hits give low values 0.998 | locus YLR320W, strain mms22, hits give low values 0.996 | locus YLR342W, strain FKS1, hits give low values 1 | locus YLR357W, strain rsc2, hits give low values 0.967 | locus YLR370C, strain arc18, hits give low values 0.986 | locus YLR384C, strain iki3, hits give low values 1 | locus YML120C, strain ndi1, hits give low values 0.98 | locus YMR058W, strain fet3, hits give low values 0.994 | locus YMR125W, strain sto1, hits give low values 0.984 | locus YMR129W, hits give low values 0.995 | locus YMR205C, strain PFK2, hits give low values 0.976 | locus YMR231W, strain pep5, hits give low values 0.991 | locus YNL071W, strain lat1, hits give low values 0.972 | locus YNL183C, strain NPR1, hits give low values 0.985 | locus YNL209W, strain ssb2, hits give low values 0.987 | locus YNL248C, strain rpa49, hits give low values 0.981 | locus YNL322C, strain KRE1 (second series), hits give low values 0.989 | locus YNR049C, strain mso1, hits give low values 0.994 | locus YOR001W, strain rrp6, hits give low values 0.972 | locus YOR070C, strain gyp1, hits give low values 1 | locus YOR080W, strain dia2, hits give low values 0.987 | locus YOR083W, strain WHI5, hits give low values 1 | locus YOR106W, strain vam3, hits give low values 0.99 | locus YOR231W, strain MKK1, hits give low values 0.95 | locus YOR265W, strain rbl2, hits give low values 0.993 | locus YOR270C, strain vph1, hits give low values 0.793 | locus YOR290C, strain snf2, hits give low values 1.01 | locus YPL051W, strain arl3, hits give low values 1.01 | locus YPL078C, strain atp4, hits give low values 0.975 | locus YPL106C, strain sse1, hits give low values 0.975 | locus YPL240C, strain hsp82, hits give low values 0.989 | locus YPL256C, strain CLN2, hits give low values 0.974
